What all share (experiment): PBM; 200 nM protein, PBS
What all share (details): dsDNA, one strand shown

For test [1], the target named is HOXA4 (Homo sapiens, UniProt Q00056 201-287, W262R).
In test [2] the target is HOXA4 (Homo sapiens, UniProt Q00056 201-287, R217L).
Test [3] addresses HOXD13 (Homo sapiens, UniProt P35453 263-343, T313R).
Test [4] has as its target HOXD13 (Homo sapiens, UniProt P35453 263-343).
Test [5] concerns the target HOXA4 (Homo sapiens, UniProt Q00056 201-287).
Test [6] has as its target HOXD13 (Homo sapiens, UniProt P35453 263-343, T313A).
Test [7] addresses HOXA4 (Homo sapiens, UniProt Q00056 201-287, W262F).
Test [8] has as its target MSX2 (Homo sapiens, UniProt P35548 130-214, R199I).
In test [9] the target is MSX2 (Homo sapiens, UniProt P35548 130-214).
Chain of MSX2 (Homo sapiens, UniProt P35548 130-214) (P35548 130-214): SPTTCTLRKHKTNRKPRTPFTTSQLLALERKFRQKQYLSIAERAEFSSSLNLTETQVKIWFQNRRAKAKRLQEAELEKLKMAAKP
Test [10] has as its target MSX2 (Homo sapiens, UniProt P35548 130-214, F161Y).
Test [11] deals with T1, NKX2-6 (Homo sapiens, UniProt A6NCS4 118-204).
T1 sequence: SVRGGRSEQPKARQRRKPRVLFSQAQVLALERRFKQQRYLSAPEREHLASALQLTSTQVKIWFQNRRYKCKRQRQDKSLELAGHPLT

The target in test [12] is T2, NKX2-6 (Homo sapiens, UniProt A6NCS4 118-204, F151L).
T2 sequence: T1 sequence with F34L

The target in test [13] is ALX3 (Homo sapiens, UniProt O95076 139-225, N203Q).
Chain of ALX3 (Homo sapiens, UniProt O95076 139-225, N203Q) (O95076 139-225 N203Q): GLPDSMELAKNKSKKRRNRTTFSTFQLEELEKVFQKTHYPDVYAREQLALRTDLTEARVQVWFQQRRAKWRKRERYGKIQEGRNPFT
Test [14] has as its target ALX3 (Homo sapiens, UniProt O95076 139-225).
The target in test [15] is ALX3 (Homo sapiens, UniProt O95076 139-225, L168Q).
Chain of ALX3 (Homo sapiens, UniProt O95076 139-225, L168Q) (O95076 139-225 L168Q): as the sequence (O95076 139-225 N203Q) above, with L30Q, Q65N counted along it
In test [16] the target is ALX3 (Homo sapiens, UniProt O95076 139-225, L168V).
Chain of ALX3 (Homo sapiens, UniProt O95076 139-225, L168V) (O95076 139-225 L168V): as the sequence (O95076 139-225 N203Q) above, with L30V, Q65N counted along it
In test [17] the target is ALX3 (Homo sapiens, UniProt O95076 139-225, N203S).
Chain of ALX3 (Homo sapiens, UniProt O95076 139-225, N203S) (O95076 139-225 N203S): as the sequence (O95076 139-225 N203Q) above, with Q65S counted along it
Another test addresses ALX4 (Homo sapiens, UniProt Q9H161 200-286, Q225E).
The target in the next test is HOXC9 (Homo sapiens, UniProt P31274 178-260, R222W).
Chain of HOXC9 (P31274 178-260 R222W): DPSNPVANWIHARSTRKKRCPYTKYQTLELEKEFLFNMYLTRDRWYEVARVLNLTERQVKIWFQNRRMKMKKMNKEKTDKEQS
The target of test [18] is ALX1 (Homo sapiens, UniProt Q15699 118-204, L144V).
Chain of ALX1 (Homo sapiens, UniProt Q15699 118-204, L144V) (Q15699 118-204 L144V): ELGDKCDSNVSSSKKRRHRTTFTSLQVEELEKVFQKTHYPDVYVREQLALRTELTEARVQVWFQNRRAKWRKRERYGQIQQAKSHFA
The target in test [19] is ALX1 (Homo sapiens, UniProt Q15699 118-204, L144R).
Chain of ALX1 (Homo sapiens, UniProt Q15699 118-204, L144R) (Q15699 118-204 L144R): as the sequence (Q15699 118-204 L144V) above, with V27R counted along it
In test [20] the target is ALX1 (Homo sapiens, UniProt Q15699 118-204).
Chain of ALX1 (Homo sapiens, UniProt Q15699 118-204) (Q15699 118-204): as the sequence (Q15699 118-204 L144V) above, with V27L counted along it
In test [21] the target is HOXA2 (Homo sapiens, UniProt O43364 129-215, R185T).
Chain of HOXA2 (Homo sapiens, UniProt O43364 129-215, R185T) (O43364 129-215 R185T): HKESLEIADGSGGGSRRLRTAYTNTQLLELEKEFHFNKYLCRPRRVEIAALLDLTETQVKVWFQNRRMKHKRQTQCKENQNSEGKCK
For test [22], the target named is HOXA2 (Homo sapiens, UniProt O43364 129-215, R185K).
Chain of HOXA2 (Homo sapiens, UniProt O43364 129-215, R185K) (O43364 129-215 R185K): as the sequence (O43364 129-215 R185T) above, with T57K counted along it
The target of test [23] is VAX1 (Homo sapiens, UniProt Q5SQQ9 86-172).
Chain of VAX1 (Homo sapiens, UniProt Q5SQQ9 86-172) (Q5SQQ9 86-172): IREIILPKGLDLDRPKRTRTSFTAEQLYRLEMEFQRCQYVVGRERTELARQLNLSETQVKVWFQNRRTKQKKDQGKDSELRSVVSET
For test [24], the target named is VAX1 (Homo sapiens, UniProt Q5SQQ9 86-172, T142I).
Chain of VAX1 (Homo sapiens, UniProt Q5SQQ9 86-172, T142I) (Q5SQQ9 86-172 T142I): as the sequence (Q5SQQ9 86-172) above, with T57I counted along it
Test [25] deals with HOXA2 (Homo sapiens, UniProt O43364 129-215, Y150S).
Chain of HOXA2 (Homo sapiens, UniProt O43364 129-215, Y150S) (O43364 129-215 Y150S): as the sequence (O43364 129-215 R185T) above, with Y22S, T57R counted along it
Test [26] addresses HOXA2 (Homo sapiens, UniProt O43364 129-215).
Test [27] has as its target VAX1 (Homo sapiens, UniProt Q5SQQ9 86-172, K157R).

Positions count from the first letter of the chain named.

Chain of HOXA4 (Homo sapiens, UniProt Q00056 201-287, R217L) (Q00056 201-287 R217L): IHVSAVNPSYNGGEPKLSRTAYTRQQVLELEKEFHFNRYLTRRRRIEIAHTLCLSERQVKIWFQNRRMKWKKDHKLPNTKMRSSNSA
Chain of HOXA4 (Homo sapiens, UniProt Q00056 201-287) (Q00056 201-287): as the sequence (Q00056 201-287 R217L) above, with L17R counted along it
Chain of HOXA4 (Homo sapiens, UniProt Q00056 201-287, W262R) (Q00056 201-287 W262R): as the sequence (Q00056 201-287 R217L) above, with L17R, W62R counted along it
Chain of HOXA4 (Homo sapiens, UniProt Q00056 201-287, W262F) (Q00056 201-287 W262F): as the sequence (Q00056 201-287 R217L) above, with L17R, W62F counted along it
Chain of HOXD13 (Homo sapiens, UniProt P35453 263-343, T313R) (P35453 263-343 T313R): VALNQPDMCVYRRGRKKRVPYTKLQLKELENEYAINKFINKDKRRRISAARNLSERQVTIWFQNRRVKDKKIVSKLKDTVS
Chain of HOXD13 (Homo sapiens, UniProt P35453 263-343, T313A) (P35453 263-343 T313A): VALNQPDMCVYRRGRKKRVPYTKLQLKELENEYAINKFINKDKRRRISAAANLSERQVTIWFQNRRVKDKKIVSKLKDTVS
Chain of MSX2 (Homo sapiens, UniProt P35548 130-214, F161Y) (P35548 130-214 F161Y): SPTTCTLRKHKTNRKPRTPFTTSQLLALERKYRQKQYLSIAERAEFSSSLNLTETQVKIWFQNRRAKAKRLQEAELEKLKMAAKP
Chain of HOXD13 (Homo sapiens, UniProt P35453 263-343) (P35453 263-343): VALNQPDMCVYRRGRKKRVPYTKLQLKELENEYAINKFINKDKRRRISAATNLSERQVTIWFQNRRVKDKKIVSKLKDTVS
Chain of MSX2 (Homo sapiens, UniProt P35548 130-214, R199I) (P35548 130-214 R199I): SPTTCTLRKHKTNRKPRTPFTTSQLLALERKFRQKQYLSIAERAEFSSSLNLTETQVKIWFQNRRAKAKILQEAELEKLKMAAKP
Chain of ALX3 (Homo sapiens, UniProt O95076 139-225) (O95076 139-225): as the sequence (O95076 139-225 N203Q) above, with Q65N counted along it
Chain of HOXA2 (Homo sapiens, UniProt O43364 129-215) (O43364 129-215): as the sequence (O43364 129-215 R185T) above, with T57R counted along it
Chain of VAX1 (Homo sapiens, UniProt Q5SQQ9 86-172, K157R) (Q5SQQ9 86-172 K157R): as the sequence (Q5SQQ9 86-172) above, with K72R counted along it
Chain of ALX4 (Q9H161 200-286 Q225E): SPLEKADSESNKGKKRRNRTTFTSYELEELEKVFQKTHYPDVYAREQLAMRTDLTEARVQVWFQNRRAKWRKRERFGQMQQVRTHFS

Take AGAAGGGG: the binding signal in the test with HOXA4 [1] was 9.84 upbm affinity estimate (log intensity, higher = more binding, comparable within an allelic series); with HOXA4 [2], 9.53 upbm affinity estimate (log intensity, higher = more binding, comparable within an allelic series); in the test with HOXD13 [3], 9.5 upbm affinity estimate (log intensity, higher = more binding, comparable within an allelic series); in the test with HOXD13 [4], 9.51 upbm affinity estimate (log intensity, higher = more binding, comparable within an allelic series); with HOXA4 [5], 9.57 upbm affinity estimate (log intensity, higher = more binding, comparable within an allelic series); with HOXD13 [6] it was 9.57 upbm affinity estimate (log intensity, higher = more binding, comparable within an allelic series). For the same sequence, the binding signal with HOXA4 [7] is 9.68 upbm affinity estimate (log intensity, higher = more binding, comparable within an allelic series).
Consider AGGGCGGG, for which the binding signal in the test with HOXA4 [1] is 9.85 upbm affinity estimate (log intensity, higher = more binding, comparable within an allelic series); with HOXA4 [2] it was 9.99 upbm affinity estimate (log intensity, higher = more binding, comparable within an allelic series); with MSX2 [8] it was 9.58 upbm affinity estimate (log intensity, higher = more binding, comparable within an allelic series); with HOXA4 [5], 10 upbm affinity estimate (log intensity, higher = more binding, comparable within an allelic series); with MSX2 [9], 9.55 upbm affinity estimate (log intensity, higher = more binding, comparable within an allelic series); in the test with MSX2 [10] it was 9.62 upbm affinity estimate (log intensity, higher = more binding, comparable within an allelic series). Also, the binding signal with HOXA4 [7] is 10.1 upbm affinity estimate (log intensity, higher = more binding, comparable within an allelic series).
In the case of CCCGGTCG, the binding signal with HOXA4 [1] is 9.67 upbm affinity estimate (log intensity, higher = more binding, comparable within an allelic series); with HOXA4 [2], 9.77 upbm affinity estimate (log intensity, higher = more binding, comparable within an allelic series); with MSX2 [8], 9.45 upbm affinity estimate (log intensity, higher = more binding, comparable within an allelic series); with NKX2-6 [11] it was 9.06 upbm affinity estimate (log intensity, higher = more binding, comparable within an allelic series); with HOXA4 [5], 9.88 upbm affinity estimate (log intensity, higher = more binding, comparable within an allelic series); in the test with MSX2 [9], 9.4 upbm affinity estimate (log intensity, higher = more binding, comparable within an allelic series). Besides, the binding signal with NKX2-6 [12] is 9.02 upbm affinity estimate (log intensity, higher = more binding, comparable within an allelic series); in the test with MSX2 [10], 9.41 upbm affinity estimate (log intensity, higher = more binding, comparable within an allelic series); in the test with HOXA4 [7], 9.76 upbm affinity estimate (log intensity, higher = more binding, comparable within an allelic series).
In the case of CCCCCCGA, the binding signal in the test with HOXA4 [1] is 9.72 upbm affinity estimate (log intensity, higher = more binding, comparable within an allelic series); in the test with HOXA4 [2], 9.69 upbm affinity estimate (log intensity, higher = more binding, comparable within an allelic series); with ALX3 [13], 7.7 upbm affinity estimate (log intensity, higher = more binding, comparable within an allelic series); with HOXA4 [5] it was 9.77 upbm affinity estimate (log intensity, higher = more binding, comparable within an allelic series); with ALX3 [14], 7.94 upbm affinity estimate (log intensity, higher = more binding, comparable within an allelic series); with ALX3 [15], 7.67 upbm affinity estimate (log intensity, higher = more binding, comparable within an allelic series). Besides, the binding signal in the test with ALX3 [16] was 7.65 upbm affinity estimate (log intensity, higher = more binding, comparable within an allelic series); with HOXA4 [7], 9.57 upbm affinity estimate (log intensity, higher = more binding, comparable within an allelic series); with ALX3 [17] it was 7.71 upbm affinity estimate (log intensity, higher = more binding, comparable within an allelic series).
In the case of AGGGGGCA, the binding signal was 9.67 upbm affinity estimate (log intensity, higher = more binding, comparable within an allelic series) with HOXA4 [1]; 9.81 upbm affinity estimate (log intensity, higher = more binding, comparable within an allelic series) with HOXA4 [2]; 9.88 upbm affinity estimate (log intensity, higher = more binding, comparable within an allelic series) with HOXA4 [5]; 9.82 upbm affinity estimate (log intensity, higher = more binding, comparable within an allelic series) in the test with HOXA4 [7].
Consider CAATAAAG, for which the binding signal is 10.4 upbm affinity estimate (log intensity, higher = more binding, comparable within an allelic series) in the test with HOXA4 [1]; 10.7 upbm affinity estimate (log intensity, higher = more binding, comparable within an allelic series) in the test with ALX4; 10.8 upbm affinity estimate (log intensity, higher = more binding, comparable within an allelic series) in the test with HOXD13 [3]; 11.9 upbm affinity estimate (log intensity, higher = more binding, comparable within an allelic series) with HOXD13 [4]; 11.7 upbm affinity estimate (log intensity, higher = more binding, comparable within an allelic series) in the test with HOXA4 [5]; 11.7 upbm affinity estimate (log intensity, higher = more binding, comparable within an allelic series) with HOXD13 [6]. In addition, in the test with HOXC9, the binding signal was 11.1 upbm affinity estimate (log intensity, higher = more binding, comparable within an allelic series).
With GACTCCGC, the binding signal with HOXA4 [1] was 9.83 upbm affinity estimate (log intensity, higher = more binding, comparable within an allelic series); with HOXA4 [2], 9.81 upbm affinity estimate (log intensity, higher = more binding, comparable within an allelic series); with ALX1 [18], 6.29 upbm affinity estimate (log intensity, higher = more binding, comparable within an allelic series); with ALX1 [19], 6.35 upbm affinity estimate (log intensity, higher = more binding, comparable within an allelic series); with HOXA4 [5], 9.59 upbm affinity estimate (log intensity, higher = more binding, comparable within an allelic series); in the test with ALX1 [20], 6.25 upbm affinity estimate (log intensity, higher = more binding, comparable within an allelic series). In the test with HOXA4 [7], the binding signal is 9.87 upbm affinity estimate (log intensity, higher = more binding, comparable within an allelic series).
With TAATGAGA, the binding signal is 10.5 upbm affinity estimate (log intensity, higher = more binding, comparable within an allelic series) in the test with HOXA4 [1]; 12.9 upbm affinity estimate (log intensity, higher = more binding, comparable within an allelic series) in the test with HOXA2 [21]; 11.8 upbm affinity estimate (log intensity, higher = more binding, comparable within an allelic series) with HOXA4 [2]; 13.3 upbm affinity estimate (log intensity, higher = more binding, comparable within an allelic series) with HOXA2 [22]; 13.6 upbm affinity estimate (log intensity, higher = more binding, comparable within an allelic series) in the test with HOXA4 [5]; 13.2 upbm affinity estimate (log intensity, higher = more binding, comparable within an allelic series) with VAX1 [23]. The binding signal with VAX1 [24] was 12.7 upbm affinity estimate (log intensity, higher = more binding, comparable within an allelic series); with HOXA2 [25], 10.8 upbm affinity estimate (log intensity, higher = more binding, comparable within an allelic series); in the test with HOXA4 [7], 11.5 upbm affinity estimate (log intensity, higher = more binding, comparable within an allelic series); with HOXA2 [26] it was 12.5 upbm affinity estimate (log intensity, higher = more binding, comparable within an allelic series); with VAX1 [27] it was 12.8 upbm affinity estimate (log intensity, higher = more binding, comparable within an allelic series).
As to CCAGCGGG, the binding signal in the test with HOXA4 [1] is 9.83 upbm affinity estimate (log intensity, higher = more binding, comparable within an allelic series); with HOXA4 [2] it was 9.65 upbm affinity estimate (log intensity, higher = more binding, comparable within an allelic series); with HOXA4 [5], 9.72 upbm affinity estimate (log intensity, higher = more binding, comparable within an allelic series); with HOXA4 [7], 9.76 upbm affinity estimate (log intensity, higher = more binding, comparable within an allelic series).

(Values after paper PMC11006913.)
